This is part of a sample that, as a whole, favours compounds with a hit. Of some 83,000 tested, about 20% had one in any assay.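 Step 1: grow cells in 96-well plates. Step 2: add test compound at a single concentration. Step 3: incubate 48 h. Step 4: record percent growth.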 Activity calls are given as the source filed them. The calls were made as follows: active = growth percent below 10; inactive = the rest.
What was measured:
Assay in all cases: NCI-60 one-dose screen, 48 h (100 = growth as untreated, 0 = no growth, -100 = all killed)
Details in all cases: 10 µM unless noted
NCI-H23 lung = test system: NCI-H23 lung
NCI-H226 lung = test system: NCI-H226 lung
NCI-H322M lung = test system: NCI-H322M lung
HOP-62 NSCLC = test system: HOP-62 NSCLC
NCI-H460 lung = test system: NCI-H460 lung
HOP-92 NSCLC = test system: HOP-92 NSCLC
NCI-H522 lung = test system: NCI-H522 lung
A549/ATCC NSCLC = test system: A549/ATCC NSCLC
COLO 205 colon = test system: COLO 205 colon
786-0 renal = test system: 786-0 renal

Measured: growth

CNC(=O)Nc1ccc(-c2nc(N3CCOCC3)nc3c2cnn3C2CCOCC2)cc1
active: NCI-H226 lung -12.4% | NCI-H322M lung -9.52% | HOP-62 NSCLC -11% | HOP-92 NSCLC -27.6% | NCI-H522 lung -0.372% | A549/ATCC NSCLC -1.33% | COLO 205 colon 5.84%
inactive: NCI-H23 lung 17.5% | NCI-H460 lung 11.8%

COc1cc(/C=C/C(=O)c2c(C)oc3nc[nH]c(=O)c23)ccc1O
inactive: NCI-H23 lung 98.7% | NCI-H226 lung 102% | NCI-H322M lung 98.3% | HOP-62 NSCLC 93.9% | NCI-H460 lung 103% | HOP-92 NSCLC 116% | NCI-H522 lung 101% | A549/ATCC NSCLC 101% | 786-0 renal 102% | COLO 205 colon 102%

COc1ccc(-c2c(-c3ccccc3)noc2N)cc1OC
inactive: NCI-H23 lung 105% | NCI-H226 lung 113% | NCI-H322M lung 96.1% | HOP-62 NSCLC 124% | NCI-H460 lung 116% | HOP-92 NSCLC 90.8% | NCI-H522 lung 86.1% | A549/ATCC NSCLC 93.8% | 786-0 renal 96.4% | COLO 205 colon 118%

O=C(O)c1cn(C2CC2)c2cc(N3CCN(C(=O)C[n+]4cccc5ccccc54)CC3)c(F)cc2c1=O
active: NCI-H522 lung -90%
inactive: NCI-H23 lung 84.4% | NCI-H226 lung 101% | NCI-H322M lung 102% | HOP-62 NSCLC 98.9% | NCI-H460 lung 96.6% | HOP-92 NSCLC 95.5% | A549/ATCC NSCLC 98.7% | 786-0 renal 48.5% | COLO 205 colon 34.5%

CC(=O)c1c[nH]c2ccc(-c3ccnc(Nc4ccc(NC(=O)C5CCCC5)c(CN5CCOCC5)c4)n3)cc12
active: NCI-H23 lung -36.4% | NCI-H226 lung -0.452% | NCI-H322M lung -11.5% | HOP-62 NSCLC 2.51% | NCI-H460 lung -60.6% | HOP-92 NSCLC -5.65% | A549/ATCC NSCLC 4.82% | 786-0 renal 0.29% | COLO 205 colon -31.9%

COc1ccc(C(=O)c2cc3c(N)c(C(=O)Nc4cccc(Cl)c4C)sc3nc2C)cc1
active: NCI-H460 lung 6.21% | NCI-H522 lung -8.11% | COLO 205 colon -26.2%
inactive: NCI-H23 lung 29.3% | NCI-H226 lung 44% | NCI-H322M lung 52.6% | HOP-62 NSCLC 29.1% | HOP-92 NSCLC 27.7% | A549/ATCC NSCLC 13.2% | 786-0 renal 29%

C[C@H]1[C@H](C)CC[C@]2(CO)CC[C@]3(C)C(=CC[C@@H]4[C@@]5(C)CCCNC(C)(C)[C@@H]5CC[C@]43C)[C@H]12
active: NCI-H226 lung -99% | NCI-H322M lung -17.9% | HOP-62 NSCLC -23.1% | NCI-H460 lung -83.3% | HOP-92 NSCLC -5.92% | NCI-H522 lung -77.8% | 786-0 renal -81% | COLO 205 colon -78.3%
inactive: NCI-H23 lung 36.1% | A549/ATCC NSCLC 12%

Nc1c(C(=O)Nc2ccc(Cl)cc2)cc(-c2nc3ccccc3s2)c(=O)n1NS(=O)(=O)c1ccc(Cl)cc1
inactive: NCI-H23 lung 92.7% | NCI-H226 lung 86.4% | NCI-H322M lung 93.8% | HOP-62 NSCLC 102% | NCI-H460 lung 106% | HOP-92 NSCLC 96.2% | A549/ATCC NSCLC 104% | 786-0 renal 101% | COLO 205 colon 105%

Cc1ccc2nc3c(cc2c1)CSc1nnc(-c2ccc[nH]c2=S)n1N3
inactive: NCI-H23 lung 98.6% | NCI-H226 lung 91.5% | NCI-H322M lung 99.9% | HOP-62 NSCLC 95.8% | NCI-H460 lung 99.2% | HOP-92 NSCLC 102% | A549/ATCC NSCLC 99.7% | 786-0 renal 98.7% | COLO 205 colon 110%

COc1cc(CNC(=O)CCCCC[P+](c2ccccc2)(c2ccccc2)c2ccccc2)c(OC)c2c1OCO2
inactive: NCI-H23 lung 66.9% | NCI-H226 lung 88.3% | NCI-H322M lung 96.8% | HOP-62 NSCLC 90.1% | NCI-H460 lung 78.6% | HOP-92 NSCLC 23.5% | A549/ATCC NSCLC 87.8% | 786-0 renal 96.3% | COLO 205 colon 45.8%

COc1cc(NCC(O)CN(CC(C)C)C2CCCC2)c2ncccc2c1 (centres undefined)
inactive: NCI-H23 lung 77.6% | NCI-H226 lung 94.3% | NCI-H322M lung 110% | HOP-62 NSCLC 86.5% | NCI-H460 lung 89.4% | HOP-92 NSCLC 73.8% | NCI-H522 lung 70.6% | A549/ATCC NSCLC 66.1% | 786-0 renal 89.3% | COLO 205 colon 97%

COc1ccc(/C=N/C2=C(C#N)C(c3ccccc3[N+](=O)[O-])c3ccc4ccccc4c3O2)cc1 (centres undefined)
inactive: NCI-H23 lung 79% | NCI-H226 lung 70.4% | NCI-H322M lung 90.6% | HOP-62 NSCLC 103% | NCI-H460 lung 91.4% | HOP-92 NSCLC 97.1% | NCI-H522 lung 88.1% | A549/ATCC NSCLC 99.8% | 786-0 renal 101% | COLO 205 colon 104%

COc1ccc(C2CC(c3cccc(Nc4ccncc4)c3)=NN2c2cc(Cl)cc(Cl)c2)cc1 (centres undefined)
inactive: NCI-H23 lung 80.2% | NCI-H226 lung 87.6% | NCI-H322M lung 75.9% | HOP-62 NSCLC 25.1% | HOP-92 NSCLC 54.9% | A549/ATCC NSCLC 26.5% | 786-0 renal 99.2%
active: NCI-H460 lung -77.6% | COLO 205 colon -55.1%
